# Data published in PubChem BioAssay (NCI).
# The panel holds about 79,000 compounds, 15% with a hit somewhere; the sample as a whole holds those more often. Unmarked numbers belong to inactive results. Active and inactive are the calls of the source. No stated cut-off is given here; in the data, active means growth inhibition above about 70%; inactive means the rest.
# What was measured:
# [1] = NCI Yeast Anticancer Drug Screen. Data for the rad50 strain (AID 155);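 further: 0% = growth of vehicle-only cultures of the same strain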; conditions: S. cerevisiae rad50 strain growth inhibition, active compounds read high
# How it was run: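 Readout: growth inhibition relative to vehicle-treated cultures. Compound exposure was carried out in a genetically defined yeast strain deficient in DNA damage repair.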
# [2] = NCI Yeast Anticancer Drug Screen. Data for the mec2-1 strain (AID 157); conditions: S. cerevisiae mec2-1 strain, active compounds read high
# How it was run: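 Readout is yeast growth inhibition, normalised to vehicle-treated controls, in the mec2-1 strain exposed to compound.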
# [3] = NCI Yeast Anticancer Drug Screen. Data for the sgs1 mgt1 strain (AID 161);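 further: 0% = growth of cultures given vehicle only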; conditions: S. cerevisiae sgs1 mgt1 strain, active compounds read high
# How it was run: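 Compounds are added to genetically altered yeast, and growth is compared with cultures given vehicle alone to give percent inhibition.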
# [4] = NCI Yeast Anticancer Drug Screen. Data for the cln2 rad14 strain (AID 165);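 further: 0% = growth equal to vehicle treated cultures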; conditions: S. cerevisiae cln2 rad14 strain, active compounds read high
# How it was run: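 Relative to vehicle controls, growth inhibition of compound-treated cln2 rad14 yeast was recorded.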
# [5] = NCI Yeast Anticancer Drug Screen. Data for the bub3 strain (AID 167); conditions: S. cerevisiae bub3 mutant strain, active compounds read high
# How it was run: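 Readout: yeast growth inhibition, expressed relative to vehicle-only wells. The test organism is a mutant strain from a panel with lesions in DNA repair or checkpoint genes.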
# [6] = NCI Yeast Anticancer Drug Screen. Data for the mlh1 rad18 strain (AID 175); conditions: S. cerevisiae mlh1 rad18 strain growth inhibition, active compounds read high
# How it was run: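 Test agents were incubated with a yeast strain of defined genotype (DNA damage repair defect). Inhibition of growth was derived by comparison with vehicle-exposed cultures.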
# [7] = at 5.0 µM (retest, dose inferred, filed as 0.5)
# [8] = at 50.0 µM (retest, dose inferred, filed as 5.0)
Structure (SMILES),"growth inhibition [1, 7]","growth inhibition [1, 8]",growth inhibition ([1]; at 50.0 µM),"growth inhibition [2, 7]","growth inhibition [2, 8]",growth inhibition ([2]; at 50.0 µM),"growth inhibition [3, 7]","growth inhibition [3, 8]",growth inhibition ([3]; at 50.0 µM),"growth inhibition [4, 7]","growth inhibition [4, 8]",growth inhibition ([4]; at 50.0 µM),"growth inhibition [5, 7]","growth inhibition [5, 8]",growth inhibition ([5]; at 50.0 µM),"growth inhibition [6, 7]","growth inhibition [6, 8]",growth inhibition ([6]; at 50.0 µM)
O=[As](O)(O)CCc1ccccc1,-148%,-168%,2.3%,-50%,-54%,3.75%,-67%,-56%,8.35%,-58%,-65%,17.4%,-67%,-78%,-5.95%,-146%,-115%,5.7%
C[C@@H]1C[C@@H]([C@H](O)CC2CC(=O)NC(=O)C2)C(=O)[C@@H](C)C1,95% (active),99% (active),92% (active),98% (active),100% (active),93.6% (active),94% (active),99% (active),94.2% (active),98% (active),99% (active),90.7% (active),98% (active),99% (active),93.7% (active),93% (active),99% (active),92.1% (active)
Nc1ccccc1C(=O)c1ccccc1,4%,8%,76.2% (active),1%,4%,11%,1%,10%,38.1%,4%,1%,3.25%,0%,-3%,47.2%,4%,5%,75.7% (active)
CCC[CH2][Sn]1([CH2]CCC)[O]CC(COc2c(Cl)cc(Cl)cc2Cl)[O]1 (stereo unspecified),94% (active),94% (active),91.2% (active),92% (active),92% (active),91.3% (active),97% (active),97% (active),90.2% (active),89% (active),89% (active),90% (active),89% (active),89% (active),92.5% (active),91% (active),91% (active),89.8% (active)
CCOc1c(Br)cc(/C=C(\C)[N+](=O)[O-])cc1OC,2%,7%,61.9%,-1%,9%,78.5% (active),6%,9%,87.3% (active),-1%,-3%,93.4% (active),-4%,2%,72.5% (active),-5%,4%,79.7% (active)
CC(=O)O[C@H]1C(=O)O[C@@H]2C[C@H]3C(C)=CC(=O)[C@@H](O)[C@]3(C)[C@H]3[C@@]4(O)OC[C@]32[C@@H]1[C@@H](C)[C@H]4O,21%,86% (active),81% (active),31%,78% (active),51.2%,17%,82% (active),59.6%,36%,90% (active),74.2% (active),1%,74% (active),60.4%,20%,93% (active),83.9% (active)
O=P(CCP(=O)(c1ccccc1)c1ccccc1)(c1ccccc1)c1ccccc1.[Cl][Sn]([Cl])([c]1ccccc1)[c]1ccccc1,82% (active),97% (active),87.7% (active),45%,99% (active),90.1% (active),91% (active),98% (active),88.5% (active),32%,97% (active),88.8% (active),81% (active),98% (active),88% (active),88% (active),95% (active),91.6% (active)
CC(C)c1oc(=O)cc2c1C(O)C1OC(=O)C3(C)C(O)C4OC4C2(C)C13 (stereo unspecified),8%,65%,31.9%,10%,81% (active),-10.8%,10%,72% (active),25.1%,19%,71% (active),15.9%,2%,76% (active),17.4%,11%,86% (active),18.4%
ClCCN(Cc1ccccc1)CC1COc2ccccc2O1 (stereo unspecified),10%,72% (active),91.2% (active),-1%,79% (active),92.1% (active),7%,95% (active),90.5% (active),-2%,34%,82.7% (active),11%,90% (active),97.3% (active),15%,94% (active),97.3% (active)
O=S(=O)(F)c1ccc(Cl)cc1,22%,97% (active),85.5% (active),4%,84% (active),20.9%,9%,92% (active),82.3% (active),3%,90% (active),49.7%,12%,97% (active),70.9% (active),13%,98% (active),90.8% (active)
CCCCCCCCCCCCCCCCOC[C@@H](COC(c1ccccc1)(c1ccccc1)c1ccccc1)O[P+](=S)OC (stereo partly specified),31%,67%,62.4%,20%,39%,85.8% (active),18%,55%,86.5% (active),36%,29%,77.6% (active),43%,58%,82.4% (active),22%,32%,91.1% (active)
OC1CCCC2CCCNC12 (stereo unspecified),84% (active),97% (active),86.4% (active),79% (active),98% (active),90% (active),97% (active),98% (active),90% (active),81% (active),98% (active),86.3% (active),96% (active),98% (active),91.8% (active),73% (active),97% (active),91.2% (active)
CCOc1ccc(CCNC)c2c1ccc1ccc(OC)c(O)c12,-1%,97% (active),97.3% (active),-5%,98% (active),99% (active),-3%,98% (active),98.1% (active),5%,98% (active),92.2% (active),-4%,98% (active),97.8% (active),6%,96% (active),98% (active)
C1CCNCC1.O=C([CH-]C(=O)C(F)(F)F)c1ccc2c(c1)C(=O)c1ccccc1-2.O=C([CH-]C(=O)C(F)(F)F)c1ccc2c(c1)C(=O)c1ccccc1-2.O=C([CH-]C(=O)C(F)(F)F)c1ccc2c(c1)C(=O)c1ccccc1-2.O=C([CH-]C(=O)C(F)(F)F)c1ccc2c(c1)C(=O)c1ccccc1-2.[Eu+3],54%,79% (active),70.3% (active),42%,64%,20.2%,15%,58%,52.2%,54%,77% (active),61.5%,34%,71% (active),52.2%,40%,69%,49.1%
CC1(C(=O)O)CCCC2(C)c3cc(O)ccc3CCC12 (stereo unspecified),2%,83% (active),18.4%,2%,86% (active),13%,2%,88% (active),46.4%,-3%,89% (active),52.4%,5%,87% (active),41.9%,3%,89% (active),42.5%
S=C=NCCc1ccccc1,-12%,21%,72% (active),-13%,18%,48.4%,-5%,-8%,42.5%,2%,8%,28.1%,5%,20%,43.8%,-20%,15%,61.6%
CN(C)c1ccc(/C=C/c2cc3scc(-c4ccccc4)[n+]3c3ccccc23)cc1,-2%,87% (active),98.7% (active),4%,99% (active),99.5% (active),-1%,99% (active),99.4% (active),-3%,98% (active),99% (active),18%,97% (active),99% (active),14%,99% (active),99.2% (active)
CN(CCCl)Cc1ccc(OCc2ccccc2)c(OCc2ccccc2)c1,2%,98% (active),99.7% (active),-20%,99% (active),99.6% (active),0%,99% (active),99.7% (active),8%,98% (active),98.1% (active),0%,99% (active),99.4% (active),3%,99% (active),99.6% (active)
CC[C@@]1(O)C[C@H](OC2CC(N(C)C)C(O)C(C)O2)c2c(cc3c(c2O)C(=O)c2c(O)ccc(O)c2C3=O)[C@H]1C(=O)OC (stereo partly specified),96% (active),98% (active),91.1% (active),77% (active),98% (active),92.1% (active),88% (active),99% (active),92.5% (active),82% (active),99% (active),88.7% (active),88% (active),99% (active),91.2% (active),94% (active),98% (active),93.2% (active)
CC(C)=N.[C-]#[O+].[C-]#[O+].[C-]#[O+].[C-]#[O+].[C-]#[O+].[W],30%,34%,-7.35%,15%,35%,-2.45%,26%,34%,-11.8%,36%,31%,0.7%,36%,47%,64.5%,45%,43%,-13.1%
C[CH2][Sn]([Br])([CH2]C)[c]1ccccc1CN(C)C,30%,76% (active),46.2%,23%,69%,65.5%,9%,77% (active),87.8% (active),34%,53%,71.2% (active),11%,78% (active),86.8% (active),22%,79% (active),86.7% (active)
O=[N+]([O-])c1cccc(SC(Cl)(Cl)Cl)c1,8%,97% (active),99.5% (active),40%,99% (active),99.5% (active),31%,99% (active),99.1% (active),-11%,96% (active),97.1% (active),-1%,99% (active),99.2% (active),45%,99% (active),99.3% (active)
O=S(=O)(F)c1cc(Cl)c(O)cc1Cl,-143%,16%,78.3% (active),-45%,48%,57.8%,-61%,60%,79.6% (active),-41%,47%,51.5%,-57%,39%,78.2% (active),-114%,45%,83.2% (active)
O=[N+]([O-])c1ccc(C(Br)Br)cc1,93% (active),99% (active),99.6% (active),74% (active),99% (active),99.6% (active),79% (active),99% (active),99.7% (active),70% (active),99% (active),98.6% (active),74% (active),99% (active),99.5% (active),97% (active),99% (active),99.5% (active)
CC1(C)CC2(c3ccccc3)CC(c3ccccc3)C1C(C(=O)O)C2C(=O)O (stereo unspecified),28%,99% (active),99.2% (active),27%,99% (active),99.3% (active),10%,99% (active),99.2% (active),7%,99% (active),98.8% (active),35%,96% (active),98.5% (active),17%,99% (active),99.2% (active)
CN(CCCl)c1ccc(/C=C/C2=[N+](C)c3ccccc3C2(C)C)cc1,-6%,98% (active),99.5% (active),-3%,98% (active),99.5% (active),-6%,98% (active),99.7% (active),-2%,98% (active),98.4% (active),-3%,99% (active),99.2% (active),9%,98% (active),98.7% (active)
[C-]#[O+].[C-]#[O+].[C-]#[O+].[C-]#[O+].[Mo].c1cnc2c(c1)ccc1cccnc12,-2%,0%,81% (active),-8%,-6%,60.4%,-6%,-2%,71.4% (active),-5%,-17%,39.6%,-1%,6%,79.1% (active),-4%,-8%,81.9% (active)
